We go through four compounds from PubChem BioAssay (EPA / NIEHS).

SMILES strings stand for the structures. Activity calls are given as the source filed them. How the source made its calls: active means hit-call score of the fitted dose curve at least 0.9, where 1 is the maximum; inactive means score below 0.9.

The nature of experiment [1]: BSK_hDFCGF_SRB: Viability Assessment in the BioMAP Diversity Plus: hDFCGF Assay (AID 2283061).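 Further: cells exposed to compound for 24 h before the read.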 The conditions noted are these: primary human foreskin fibroblasts. The gist of the method:
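Human foreskin fibroblasts in 96-well plates were treated 24 h. Total protein was measured by 0.1% SRB staining after 10% TCA fixation, read at 560 nm. Data were fitted bidirectionally against DMSO.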

Read-out in experiment [2]: TIMP metallopeptidase inhibitor 1 (TIMP1), TIMP1 (gene 7076)
Put plainly: BSK_hDFCGF_TIMP1: BioMAP Diversity Plus: hDFCGF Assay for TIMP metallopeptidase inhibitor 1 (TIMP1) Biomarker Activity (AID 2283062). The conditions noted are these: primary human foreskin fibroblasts; actives raise or lower the signal. The gist of the method: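 Human foreskin fibroblast primary cultures dosed for 24 h; secreted/surface TIMP-1 quantified by ELISA. Bidirectional curve fitting against DMSO baseline; cytotoxicity tracked in parallel cultures by SRB total-protein staining.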

Read-out in experiment [3]: Monokine induced gamma interferon (MIG), CXCL9 (gene 4283)
Put plainly: BSK_hDFCGF_MIG: BioMAP Diversity Plus: hDFCGF Assay for Monokine induced gamma interferon (MIG) Biomarker Activity (AID 2283063). The conditions noted are these: primary human foreskin fibroblasts; actives raise or lower the signal. The gist of the method: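 MIG/CXCL9 measured by ELISA 24 h after dosing primary human skin fibroblasts. Activity fitted in both directions against DMSO controls. Cytotoxicity was checked in parallel cultures by SRB staining read at 560 nm.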

Read-out in experiment [4]: Matrix Metallopeptidase 1 (MMP1), MMP1 (gene 4312)
Put plainly: BSK_hDFCGF_MMP1: BioMAP Diversity Plus: hDFCGF Assay for Matrix Metallopeptidase 1 (MMP1) Biomarker Activity (AID 2283064). The conditions noted are these: primary human foreskin fibroblasts; actives raise or lower the signal. The gist of the method: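 ELISA read-out of MMP1 from human foreskin fibroblasts (primary skin cells), 24 h post-dose. Gain or loss of signal was fitted bidirectionally versus DMSO negative control; cytotoxicity was checked by SRB in parallel cultures.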

Read-out in experiment [5]: Vascular cell adhesion molecule 1 (VCAM1), VCAM1 (gene 7412)
As to the kind of experiment: BSK_hDFCGF_VCAM1: BioMAP Diversity Plus: hDFCGF Assay for Vascular cell adhesion molecule 1 (VCAM1) Biomarker Activity (AID 2283065).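 On AC50: VCAM-1 protein level quantified by ELISA after 24 h chemical exposure.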 As to conditions: primary human foreskin fibroblasts; actives raise or lower the signal. An outline of the steps: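 Human foreskin fibroblast primary cells dosed with chemical, VCAM-1 measured by ELISA at 24 h. Bidirectional curve fitting relative to DMSO as negative control/baseline.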

Read-out in experiment [6]: Intercellular Adhesion Molecule 1 (ICAM1), ICAM1 (gene 3383)
As to the kind of experiment: BSK_KF3CT_ICAM1: BioMAP Diversity Plus: KF3CT Assay for Intercellular Adhesion Molecule 1 (ICAM1) Biomarker Activity (AID 2283067). The conditions noted are these: primary human keratinocytes with fibroblasts; actives raise or lower the signal. The gist of the method: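 Human keratinocyte–foreskin fibroblast co-culture was treated for 24 h. Cell-surface ICAM-1 was quantified by ELISA, fitted bidirectionally relative to DMSO. Cytotoxicity was checked in parallel cultures by SRB total-protein staining.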

Read-out in experiment [7]: Interferon-gamma inducible Protein 10 (IP10), CXCL10 (gene 3627)
Put plainly: BSK_KF3CT_IP10: BioMAP Diversity Plus: KF3CT Assay for Interferon-gamma inducible Protein 10 (IP10) Biomarker Activity (AID 2283068). As to conditions: primary human keratinocytes with fibroblasts; actives raise or lower the signal. An outline of the steps:
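KF3CT co-culture (keratinocytes + foreskin fibroblasts), 24 h compound, IP-10 by ELISA; bidirectional fit vs DMSO baseline.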

Read-out in experiment [8]: Interleukin-1 alpha (IL1a), IL1A (gene 3552)
Put plainly: BSK_KF3CT_IL1a: BioMAP Diversity Plus: KF3CT Assay for Interleukin-1 alpha (IL1a) Biomarker Activity (AID 2283070). As to conditions: primary human keratinocytes with fibroblasts; actives raise or lower the signal. The gist of the method:
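Primary skin co-culture (keratinocytes, foreskin fibroblasts), 24 h exposure; ELISA for IL-1a; bidirectional curve fit vs DMSO.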

Read-out in experiment [9]: Transforming growth factor beta 1 (TGFb1), TGFB1 (gene 7040)
As to the kind of experiment: BSK_KF3CT_TGFb1: BioMAP Diversity Plus: KF3CT Assay for Transforming growth factor beta 1 (TGFb1) Biomarker Activity (AID 2283072). The conditions noted are these: primary human keratinocytes with fibroblasts; actives raise or lower the signal. An outline of the steps: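 ELISA quantifies TGF-b1 at 24 h post-dose in a primary human skin co-culture of keratinocytes and fibroblasts, with gain or loss judged against DMSO. Parallel SRB total-protein staining flags overt cytotoxicity.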

Read-out in experiment [10]: C-C motif chemokine 2 (Homo sapiens) (UniProt P13500)
As to the kind of experiment: BSK_KF3CT_MCP1: BioMAP Diversity Plus: KF3CT Assay for Monocyte Chemoattractant Protein 1 (MCP1/CCL2) Biomarker Activity (AID 2283073). The conditions noted are these: primary human keratinocytes with fibroblasts; actives raise or lower the signal. The gist of the method:
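Human keratinocyte–foreskin fibroblast co-culture; MCP-1 measured by ELISA 24 h after dosing. Bidirectional fit vs DMSO; cytotoxicity tracked by SRB total protein in parallel cultures.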

Read-out in experiment [11]: Matrix Metallopeptidase 9 (MMP9), MMP9 (gene 4318)
As to the kind of experiment: BSK_KF3CT_MMP9: BioMAP Diversity Plus: KF3CT Assay for Matrix Metallopeptidase 9 (MMP9) Biomarker Activity (AID 2283074).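 On AC50: MMP9 protein level quantified by ELISA in the co-culture.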 The conditions noted are these: primary human keratinocytes with fibroblasts; actives raise or lower the signal. The gist of the method: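 ELISA read-out of MMP-9 at 24 h post-dosing in a co-culture of human skin keratinocytes and foreskin fibroblasts. Gain or loss of signal was fitted in both directions against DMSO.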

Read-out in experiment [12]: urokinase plasminogen activator (uPA), PLAU (gene 5328)
Put plainly: BSK_KF3CT_uPA: BioMAP Diversity Plus: KF3CT Assay for urokinase plasminogen activator (uPA) Biomarker Activity (AID 2283075). The conditions noted are these: primary human keratinocytes with fibroblasts; actives raise or lower the signal. The gist of the method:
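Skin co-culture (keratinocytes + foreskin fibroblasts), human primary; 24 h post-dose; uPA by ELISA; gain/loss fit vs DMSO baseline.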

Read-out in the next experiment: CD40, CD40 (gene 958)
Put plainly: BSK_LPS_CD40: BioMAP Diversity Plus: LPS Assay for CD40 Biomarker Activity (AID 2283076). As to conditions: primary human HUVEC with PBMC; actives raise or lower the signal. The gist of the method:
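HUVEC plus PBMC co-culture stimulated with LPS; CD40 quantified by ELISA 24 h after compound dosing. Fitting was bidirectional relative to DMSO. SRB staining of parallel cultures flagged overt cytotoxicity.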

Read-out in experiment [13]: E-selectin (Homo sapiens) (UniProt P16581)
Put plainly: BSK_LPS_Eselectin: BioMAP Diversity Plus: LPS Assay for Eselectin Biomarker Activity (AID 2283077). The conditions noted are these: primary human HUVEC with PBMC; actives raise or lower the signal. An outline of the steps: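 Human umbilical vein endothelial cells co-cultured with PBMC under LPS stimulation; cell-surface E-selectin measured by ELISA 24 h after dosing. Change in either direction versus DMSO, with SRB total-protein staining in parallel cultures for cytotoxicity.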

Read-out in experiment [14]: Interleukin-8 (IL8), CXCL8 (gene 3576)
As to the kind of experiment: BSK_LPS_IL8: BioMAP Diversity Plus: LPS Assay for Interleukin-8 (IL8) Biomarker Activity (AID 2283078). As to conditions: primary human HUVEC with PBMC; actives raise or lower the signal. The gist of the method: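 Human umbilical vein endothelial cells co-cultured with PBMC, LPS-stimulated, exposed to compound for 24 h. IL-8 quantified by ELISA; fitted in both directions against DMSO, with SRB total-protein staining of parallel cultures for cytotoxicity.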

Experiment [15] is described as follows: BSK_LPS_SRB: Viability Assessment in the BioMAP Diversity Plus: LPS Assay (AID 2283079).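 Further: total protein by sulforhodamine B absorbance as a cytotoxicity measure; measured one day after compound addition.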 The conditions noted are these: primary human HUVEC with PBMC. An outline of the steps: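 Co-culture of human umbilical vein endothelial cells and PBMC, read 24 h after dosing. Total protein by 0.1% SRB staining after 10% TCA fixation, absorbance at 560 nm; bidirectional fit against DMSO.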

Read-out in experiment [16]: Interleukin-1 alpha (IL1a), IL1A (gene 3552)
Put plainly: BSK_LPS_IL1a: BioMAP Diversity Plus: LPS Assay for Interleukin-1 alpha (IL1a) Biomarker Activity (AID 2283080). The conditions noted are these: primary human HUVEC with PBMC; actives raise or lower the signal. The gist of the method:
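Human umbilical vein endothelial cells co-cultured with PBMC and stimulated with LPS; IL-1a measured by ELISA 24 h after dosing. Bidirectional fitting against DMSO; cytotoxicity checked by SRB staining in parallel cultures.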

Experiment [17] can be described thus: BSK_KF3CT_SRB: Viability Assessment in the BioMAP Diversity Plus: KF3CT Assay (AID 2283069).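 Further: total protein by sulforhodamine B staining as a cytotoxicity measure; read 24 h after compound addition.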 As to conditions: primary human keratinocytes with fibroblasts. An outline of the steps:
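SRB read-out at 560 nm (0.1% stain, TCA-fixed cells) gauges overt cytotoxicity in a human skin keratinocyte–fibroblast co-culture 24 h post-dosing. Signal change was fitted bidirectionally relative to DMSO control.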

Read-out in experiment [18]: TIMP metallopeptidase inhibitor 2 (TIMP2), TIMP2 (gene 7077)
As to the kind of experiment: BSK_KF3CT_TIMP2: BioMAP Diversity Plus: KF3CT Assay for TIMP metallopeptidase inhibitor 2 (TIMP2) Biomarker Activity (AID 2283071). As to conditions: primary human keratinocytes with fibroblasts; actives raise or lower the signal. An outline of the steps:
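TIMP-2 measured by ELISA at 24 h in human keratinocyte/fibroblast primary co-cultures exposed to chemicals. Both increases and decreases were fitted against DMSO. Parallel cultures were stained with SRB for total protein as an overt-cytotoxicity check.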

Sequence of E-selectin (Homo sapiens) (P16581 whole entry, looked up): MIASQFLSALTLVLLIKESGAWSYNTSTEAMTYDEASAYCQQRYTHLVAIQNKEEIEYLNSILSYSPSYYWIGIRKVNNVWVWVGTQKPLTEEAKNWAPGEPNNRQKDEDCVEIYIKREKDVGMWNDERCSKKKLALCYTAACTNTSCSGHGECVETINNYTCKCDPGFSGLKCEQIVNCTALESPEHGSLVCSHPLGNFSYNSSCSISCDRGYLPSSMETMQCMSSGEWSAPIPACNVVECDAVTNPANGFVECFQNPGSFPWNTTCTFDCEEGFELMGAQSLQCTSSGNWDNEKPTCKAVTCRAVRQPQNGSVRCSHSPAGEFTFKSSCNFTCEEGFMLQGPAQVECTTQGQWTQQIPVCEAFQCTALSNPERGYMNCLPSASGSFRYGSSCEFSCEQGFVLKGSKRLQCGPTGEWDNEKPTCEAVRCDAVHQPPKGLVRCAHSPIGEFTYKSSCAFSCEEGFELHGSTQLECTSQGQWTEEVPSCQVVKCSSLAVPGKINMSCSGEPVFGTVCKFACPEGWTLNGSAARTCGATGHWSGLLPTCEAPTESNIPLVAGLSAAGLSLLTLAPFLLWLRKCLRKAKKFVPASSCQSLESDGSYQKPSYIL

Turning to `Cc1cccc([N+](=O)[O-])c1C`, the result in [1], in [2], in experiment [3], in experiment [4], in experiment [5] and in [6] was inactive. Moreover, the outcome in experiment [7], in [8], in experiment [9], in experiment [10], in experiment [11] and in [12] was inactive. Moreover, the outcome with CD40, CD40 (gene 958) is “inactive”; in experiment [13] it was “inactive”; in [14] it was “inactive”; in experiment [15], “inactive”; in [16] it was “inactive”.

Usually AC50 stands for the concentration giving half of the maximal activity seen. Consider `COc1cc(-c2nc(NC(=O)c3cc4cc(C)cc(C)c4n3CC(=O)O)sc2CCC2CCCCC2)c(OC)cc1Cl`, for which the AC50 was 771 nM (active) in [1]; 480 nM (active) in [2]; 1620 nM (active) in [3]; 471 nM (active) in experiment [4]; 317 nM (active) in experiment [5]; 3230 nM (active) in experiment [6]. Also, the AC50 in [7] is 1550 nM (active); in experiment [8], 4260 nM (active); in [10], 1380 nM (active); in experiment [11], 1680 nM (active); in [12], 1890 nM (active); in the experiment with CD40, CD40 (gene 958), 3160 nM (active). The AC50 is 8510 nM (active) in [13], 12200 nM (active) in experiment [14], 4610 nM (active) in experiment [15] and 4690 nM (active) in [16].

Consider `CCOC(=O)CCC(=O)OCC`, for which the outcome in [1], in experiment [2], in [3], in experiment [4], in experiment [5] and in experiment [6] was inactive. Moreover, the result in experiment [7], in experiment [17], in experiment [8], in experiment [18], in experiment [9] and in experiment [10] was inactive. Further, the result in experiment [11], in experiment [12], in experiment [13], in experiment [14], in experiment [15] and in [16] was inactive.

For `CCCCCC(=O)O`, the outcome in experiment [1], in [2], in experiment [3], in experiment [4], in [5] and in experiment [6] was inactive. In addition, the outcome in experiment [7] is “inactive”; in [8], “inactive”; in [10], “inactive”; in experiment [11] it was “inactive”; in experiment [12] it was “inactive”; with CD40, CD40 (gene 958) it was “inactive”. In addition, the outcome in experiment [13], in [14], in experiment [15] and in [16] was inactive.
